Bioassay records deposited in PubChem by Buhrlage Lab, Dana-Farber Cancer Institute and Novartis Institutes for BioMedical Research (Cambridge, Mass).
Rows were chosen to be rich in hits. Some 14% of all compounds tested hit in one or more screens of this group.
USP10 inh: inhibitors of human USP10 deubiquitinase; AID 1645856, 2021; inhibition, % at 20 µM; Ubiquitin carboxyl-terminal hydrolase 10 (Homo sapiens), Q14694; purified USP10, Ub-rhodamine fluorescence, 60 min; 47,000 tested, 1.1% active
USP28 inh: inhibitors of human USP28 deubiquitinase. purified USP28, Ub-rhodamine cleavage fluorescence, 30 min. inhibition, % at 25 µM. 47,000 tested, 3% active. AID 1645857, 2021
USP8 inh: inhibitors of human USP8 deubiquitinase | 47,000 tested, 4.2% active | AID 1645853, 2021 | purified USP8, Ub-rhodamine cleavage fluorescence, 30 min | Ubiquitin carboxyl-terminal hydrolase 8 (Homo sapiens), P40818 | inhibition, % at 20 µM
USP30 block: inhibitors of human USP30 deubiquitinase; Ubiquitin carboxyl-terminal hydrolase 30 (Homo sapiens), Q70CQ3; purified USP30, Ub-rhodamine cleavage fluorescence; inhibition, % at 25 µM; 47,000 tested, 5.3% active; AID 1645860, 2021
USP17 block: inhibitors of human USP17 deubiquitinase; Ubiquitin carboxyl-terminal hydrolase 17-like protein 5 (Homo sapiens), A8MUK1; purified USP17, Ub-rhodamine cleavage fluorescence, 3 h; inhibition, % at 50 µM; 47,000 tested, 6.5% active; AID 1645855, 2021
Target sequence (A8MUK1 whole entry, looked up): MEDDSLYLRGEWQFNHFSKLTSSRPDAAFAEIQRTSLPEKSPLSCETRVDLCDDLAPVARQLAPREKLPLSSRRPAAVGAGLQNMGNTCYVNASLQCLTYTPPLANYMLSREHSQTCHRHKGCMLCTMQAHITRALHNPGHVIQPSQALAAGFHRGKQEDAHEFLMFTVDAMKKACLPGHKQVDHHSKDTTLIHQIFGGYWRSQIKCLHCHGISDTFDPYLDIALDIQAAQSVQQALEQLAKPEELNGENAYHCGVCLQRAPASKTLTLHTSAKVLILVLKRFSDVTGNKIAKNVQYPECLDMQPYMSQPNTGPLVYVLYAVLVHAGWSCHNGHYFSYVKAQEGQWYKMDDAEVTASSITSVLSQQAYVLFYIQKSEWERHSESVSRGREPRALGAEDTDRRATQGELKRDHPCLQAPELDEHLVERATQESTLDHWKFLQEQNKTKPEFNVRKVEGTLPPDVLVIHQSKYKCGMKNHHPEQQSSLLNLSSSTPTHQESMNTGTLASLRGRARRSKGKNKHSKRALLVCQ
* = called active by the depositor; i = inactive; . = no result given. No stated cut-off is given here; in the data, active means inhibition above about 30%; inactive means the rest.

SMILES	USP10 inh	USP28 inh	USP8 inh	USP30 block	USP17 block
O=C(Cc1ccccc1)Nc1ccc2[nH]ncc2c1	-2	-27	61*	-174	27
Cc1ccc(C)c(Cn2nnc3c(=O)[nH]c(C4CCN(S(=O)(=O)c5ccc(S(=O)(=O)N6CCOCC6)cc5)CC4)nc32)c1	15	15	56*	33*	40*
CNC(=O)c1cnn(-c2cc(-c3nc(C(C)(C)C)no3)ccn2)c1C	0	-4	0	1	0
Cc1cccc(Oc2cncc(C3CCCNC3)n2)c1 (centres undefined)	0	-7	0	-2	-9
COc1ccccc1-c1nc(-c2nnn(Cc3ccccc3)c2C)no1	6	45*	8	27	24
Cc1ccc(-n2nnc3c(=O)n(CC(=O)Nc4cc(C)on4)cnc32)cc1	20	-5	14	-6	32*
COc1cnc(CSc2nccc(C)n2)cc1OCC(=O)Nc1ccccc1F	-2	0	-33	6	-9
Cc1cc(OCC(=O)N2CCCCC2)c(C(C)C)cc1Cl	4	0	4	0	2
COc1cc(OC)cc(-n2c(=O)c3sccc3n(CC(=O)c3ccc(Cl)cc3)c2=O)c1	9	11	-1	30*	35*
O=C(CSc1ncnc2c1oc1ccccc12)Nc1ccc(Cl)c(Cl)c1	0	.	-1	.	23
O=C1CC(C(=O)Nc2ccc3c(c2)OCO3)n2nc(SCc3ccccc3)nc2N1 (centres undefined)	33*	11	15	28	10
CCc1cc(C(=O)N2CCN(c3ccccc3F)CC2)nc2ccnn12	1	-6	-4	-7	-6
CCc1ccc(C(=O)NCc2ccc(N3CCOCC3)nc2)cc1	0	19	-16	19	27
O=[N+]([O-])c1cc(S(=O)(=O)Nc2ccccc2)ccc1NCc1ccc(F)cc1	22	-35	0	35*	5
CC(C)=CCc1cccc2c(C3=C(O)C(=O)C(c4c[nH]c5c(CC=C(C)C)cccc45)=C(O)C3=O)c[nH]c12	1	52*	4	43*	72*
COc1ccc(CNC(=O)c2ccc3nnc(-c4ccccc4)n3c2)cc1	-2	0	-6	-11	-5
C(=C\c1ccccc1)/CSc1nnc(-c2ccco2)o1	5	32*	-2	9	19
O=C(Nc1ccccc1-c1nc(-c2ccccn2)no1)c1ccc(Cl)cc1	7	0	18	21	35*
O=c1[nH]c(C2CCN(S(=O)(=O)c3ccc(S(=O)(=O)NC4CCCCC4)cc3)CC2)nc2c1nnn2Cc1c(F)cccc1Cl	45*	55*	24	59*	17
C/C=C\C1=CC(=O)[C@]23C[C@H]2[C@]2(C)CO[C@@]1(O)[C@@]3(O)O2	-10	-9	-321	-137	52*
c1ccc(CNc2ccc(-c3ccccc3)nn2)cc1	10	37*	57*	45*	28
CC(C)CCCCCCCCCCC(=O)N(C)[C@H](CO)C(=O)N[C@H](C)C(=O)NCC(=O)N(C)C1C(=O)N[C@@H](C)C(=O)NC(C(=O)O)Cc2ccc(O)c(c2)-c2cc1ccc2O (some centres undefined)	60*	56*	1	33*	7
COc1ccc(NC(=O)c2nnn(-c3cccc(C)c3)c2C)cc1	8	59*	15	21	14
Cc1ccc(C(=O)Nc2ccc(C)c(C)c2)c(C)c1	8	15	5	24	11
O=S(=O)(Nc1ncnc2sccc12)c1ccc2c(c1)OCCO2	0	0	0	2	-2
SMILES	USP10 inh	USP28 inh	USP8 inh	USP30 block	USP17 block
CSc1cccc(NC(=O)c2cc(-c3cccnc3)n[nH]2)c1	27	53*	97*	65*	79*
O=C(NC1CCCC1)c1cc(-c2cccnc2)n(-c2ccccc2)n1	2	20	21	33*	24
Cc1ccc(NC(=O)CC2C(=O)N(Cc3ccccc3)c3nc4ccccc4n32)cc1 (centres undefined)	2	0	1	2	32*
Cc1cc(=O)n(CC(=O)NCc2ccc(F)cc2F)c(N2CCCCC2)n1	0	10	24	16	8
O=C(CCc1nnc2ccc(N3CCCCC3)nn12)NCCN1CCOCC1	0	-2	41*	13	10
Cc1ccc(C(=O)N2CCc3cc(-c4nc(NC(=O)CN5CCCC5)sc4C)ccc32)cc1	2	3	-1	-5	-1
O=C1C(NS(=O)(=O)Cc2cccc(F)c2)CCN1c1ccccc1 (centres undefined)	4	19	9	34*	44*
COc1cc(C(C)=O)ccc1OCC(=O)Nc1ccccc1Oc1ccccc1	2	2	5	7	15
CC1(C)c2[nH]c3ccccc3c2C[C@@H]2C(=O)N(C3CCCC3)CC(=O)N21	0	-1	2	4	-1
O=C(Cc1ccc(Cl)cc1)NCc1csc(-c2ccccc2)n1	0	-4	-6	0	-3
CCc1ccc(NC(=O)c2nnn(-c3cccc(F)c3)c2C)cc1	2	17	9	14	14
O=C(Nc1cccc(F)c1)c1ccc(N2CCCCS2(=O)=O)cc1Cl	2	33*	23	0	22
Cc1ccc2c(c1)C(=O)NCC1(CCN(C(=O)c3c(F)cccc3F)CC1)O2	1	-1	2	3	4
Cc1cccc(NC(=O)Cn2cc(S(=O)(=O)N3CCCC3)ccc2=O)c1	0	-1	-4	12	-1
Cc1ccc(NC(=O)CSc2nnc(-c3ccncc3)o2)cc1	1	14	-2	24	1
CCOC(=O)C1CCN(C(=O)CN2C(=O)c3ccccc3C2c2c[nH]c3ccccc23)CC1 (centres undefined)	-1	-6	-12	1	-5
COc1ccccc1C(=O)Nc1ccccc1-c1nc(-c2ccccn2)no1	7	.	8	.	32*
CC(=O)N1Cc2c(C(=O)Nc3cncc(F)c3)c3cccnc3n2CC1C (centres undefined)	-9	-6	-1	-56	-9
Cc1sc(NC(=O)Cn2nnc3ccccc32)nc1-c1ccc2c(c1)CCN2C(=O)C1CCCCC1	1	13	8	30	31*
O=C(CCCCCn1c(=O)[nH]c2ccsc2c1=O)N1CCN(c2ccccc2)CC1	-1	-5	2	5	-14
COCCCN1CCS(=O)(=O)c2c(Cl)c(F)nc(Oc3ccccc3F)c21	13	19	95*	-30	88*
O=C(CSc1nc2ccsc2c(=O)n1Cc1ccccc1)Nc1ccccc1C(F)(F)F	3	.	-1	.	55*
CC(C)N1CCN(c2nnc(-c3nc(C4CC4)no3)c3ccccc23)CC1	-1	1	-38	-9	-12
